Screening results as filed in PubChem BioAssay.
ALOX12 inh: Primary qHTS assay for inhibitors of human arachidonate 12S-lipoxygenase (ALOX12): Round 2; Polyunsaturated fatty acid lipoxygenase ALOX12 (Homo sapiens), P18054; purified 12hLO, xylenol orange hydroperoxide absorbance; Potency, µM (top dose mostly 108 µM), for inactives: at the highest dose activity change, negative = inhibition, hits mostly inhibitors; 1.1% of 580,000 active; note: potency is the fitted concentration of half-maximal effect
Target sequence (P18054 whole entry, looked up): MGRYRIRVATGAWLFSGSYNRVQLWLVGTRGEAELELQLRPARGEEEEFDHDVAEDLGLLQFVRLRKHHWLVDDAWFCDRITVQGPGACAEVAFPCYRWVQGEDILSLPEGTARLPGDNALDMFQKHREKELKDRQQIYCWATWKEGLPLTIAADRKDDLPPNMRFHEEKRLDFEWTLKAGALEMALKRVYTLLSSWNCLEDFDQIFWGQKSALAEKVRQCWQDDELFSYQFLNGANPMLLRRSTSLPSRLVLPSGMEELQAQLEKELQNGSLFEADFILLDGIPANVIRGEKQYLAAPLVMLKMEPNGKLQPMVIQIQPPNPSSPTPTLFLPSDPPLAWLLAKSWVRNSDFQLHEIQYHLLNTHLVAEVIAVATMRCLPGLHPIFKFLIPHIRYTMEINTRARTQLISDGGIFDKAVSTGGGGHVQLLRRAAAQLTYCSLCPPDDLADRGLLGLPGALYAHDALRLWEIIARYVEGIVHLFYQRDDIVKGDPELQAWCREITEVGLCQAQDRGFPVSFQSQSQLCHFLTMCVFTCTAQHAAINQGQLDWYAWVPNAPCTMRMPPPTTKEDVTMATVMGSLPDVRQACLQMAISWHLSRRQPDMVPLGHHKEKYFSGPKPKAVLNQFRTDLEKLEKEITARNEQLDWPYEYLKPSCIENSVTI
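Hydroperoxide product was detected by ferrous iron/xylenol orange as the 573 to 405 nm absorbance ratio. Arachidonic acid at 40 uM (final) was turned over for 30 min at room temperature by 150 nM human 12hLO, pH 7.0 Hepes buffer, after 15 min compound preincubation.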
IL1B secr inh: qHTS for Inhibitors of Inflammasome Signaling: IL-1-beta AlphaLISA Primary Screen; activity change, % at 57.5 µM; AID 743279, 2014; 4.7% of 360,000 active; THP-1 LPS/ATP IL-1B secretion, AlphaLISA, 16 h; stronger effect = lower value; in the data active = activity change below about -50%; inconclusive = mostly about -30% to -49%
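THP-1 cells pretreated 1 hr with compounds (up to 57.5 uM final), then stimulated with LPS (250 ng/mL final) plus ATP (1.25 mM final); secreted IL-1B measured by AlphaLISA after 16 hr, decreased signal indicating inhibition.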
HT1080 IDH1KD tx: qHTS for induction of synthetic lethality in tumor cells producing 2HG: qHTS for the HT-1080-IDH1KD cell line | HT-1080 IDH1 knockdown viability, ATP luminescence, 48 h | Potency, µM (highest dose often 46.1 µM), for inactives: top-dose activity, negative = toxicity, actives largely listed as cytotoxic | 2% of 360,000 active | AID 686971, 2013;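 note: potency is the fitted concentration of half-maximal effect; 0% = DMSO wells and -100% = cell-free medium wells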
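IDH1KD HT-1080 cells, 750/well, RPMI + 5% FBS; compound pinned after 2 h settling; 48 h, 37 °C; CellTiter-Glo luminescence; % activity normalised to DMSO and no-cell wells; curves fitted, classed by r2 and efficacy.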
TDP1 cell CPT: qHTS for Inhibitors of human tyrosyl-DNA phosphodiesterase 1 (TDP1): qHTS in cells in presence of CPT | 12% of 420,000 active | AID 686979, 2013 | chicken DT40 Tdp1-/-;hTDP1 cells + 20 nM CPT, ATP luminescence, 48 h | Potency, µM (top dose mostly 46.2 µM), for inactives: at the highest dose activity change, negative = growth inhibition, most hits filed as inhibitors; note: potency is the fitted concentration of half-maximal effect; nearly all actives have a fitted effect of over 55% in size
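Cell growth measured by CellTiter-Glo luminescence after a minimum 48 h, 37 C compound exposure with 20 nM CPT in Tdp1-knockout DT40 cells stably expressing hTDP1, seeded 400/well; qHTS titration format.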
HT1080-NT tox: qHTS for induction of synthetic lethality in tumor cells producing 2HG: qHTS for the HT-1080-NT fibrosarcoma cell line; HT-1080-NT fibrosarcoma viability, CellTiter-Glo ATP luminescence, 48 h; Potency, µM (titrated, usually from 46.1 µM), without a hit: at the highest dose activity, negative = less viability, usual class: cytotoxic; 1.6% of 360,000 active;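 note: NT is the 2HG producing partner of a matched IDH1 knockdown line; potency is the fitted concentration of half-maximal effect; 0% = DMSO-treated cells and -100% = media-only wells without cells; nearly all actives have a fitted effect of over 55% in size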
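Toxicity toward the 2HG-producing NT line was scored as %Activity, normalised to DMSO and no-cell wells, from CellTiter-Glo luminescence after 48 hours' treatment.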
TDP1 cell noCPT: qHTS for Inhibitors of human tyrosyl-DNA phosphodiesterase 1 (TDP1): qHTS in cells in absence of CPT | DT40 Tdp1-/- hTDP1 cells, no CPT, ATP luminescence, 48 h | Potency, µM (titrated, usually from 46.2 µM), without a hit: at the highest dose activity change, negative = growth inhibition, hits mostly inhibitors | 15% of 420,000 active | AID 686978, 2013; note: potency is the fitted concentration of half-maximal effect; nearly all actives have a fitted effect of over 55% in size
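Luminescent ATP content (CellTiter-Glo) served as the growth readout. Knockout chicken DT40 cells expressing human TDP1 were exposed to compounds without camptothecin for a minimum 48 hr at 37 °C.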
Starred values were filed as active, the others as inactive; i = inactive; ? = inconclusive; · = not tested or not shown; [ ] = dose if it differs, or a comment. The entries come from a sample that favours hits as a whole. Unless noted, calls come from the whole dose curve; as a rule, active = well fitted curve in the direction sought with a large enough effect; inconclusive = small, poorly fitted or top-dose-only effect, or another doubt; inactive = no such curve, though single readings can be large; an effect the other way counts as inactive or inconclusive. Unless noted, % is set by controls: 0 for no effect and ±100 for the full control effect.

SMILES	ALOX12 inh	IL1B secr inh	HT1080 IDH1KD tx	TDP1 cell CPT	HT1080-NT tox	TDP1 cell noCPT
Cc1cc(C)cc(-c2nnc(SCC(=O)N3CCC(C)CC3)o2)c1	-42%	·	·	·	·	·
Cc1ccc(S(=O)(=O)N2c3ccccc3OCC2c2ccccc2)cc1 (stereo unspecified)	-13%	5	?	29µM*	?	16µM*
CC1(C)SC2c3ccccc3C(=O)N2[C@@H]1C(=O)NCc1ccc(F)cc1 (stereo partly specified)	24%	·	·	·	·	·
N#Cc1ccccc1S(=O)(=O)N[C@H]1CO[C@H]2[C@@H]1OC[C@@H]2n1nnnc1Oc1ccccc1	3%	·	·	·	·	·
Cc1ccc(CCCCCCCCCCCC(=O)O)cc1	3%	·	·	·	·	·
CCC(C(=O)Nc1ccccc1C(=O)OC)n1c(C)c2cnn(-c3ccccc3)c(=O)c2c1C (stereo unspecified)	-12%	·	·	26µM*	·	?
Cc1cccc(-c2onc3ccc(C(=O)/C=C/N(C)C)cc23)c1	?	-8	-6%	?	0%	18µM*
CCOC(=O)C1=CCN(S(=O)(=O)c2ccc(C)cc2)C1c1ccc(C)cc1 (stereo unspecified)	-11%	87	-15%	?	-18%	?
Cc1cc(-n2[nH]c(C)c(C)c2=O)nc(-c2ccccc2O)n1	14%	82	?	16µM*	-18%	?
COCCNC(=O)C1CCN(c2nc3ccccc3nc2C(F)(F)F)CC1	-2%	·	·	?	·	-20%
CC(C)NC(=O)N(C)C[C@@H]1OCCCC[C@@H](C)Oc2ccc(NC(=O)Nc3ccc(F)cc3)cc2C(=O)N([C@H](C)CO)C[C@@H]1C	-22%	-9	-4%	-17%	-5%	-2%
C[C@H](CO)N1C[C@H](C)[C@@H](CN(C)C(=O)Nc2ccc(C(F)(F)F)cc2)Oc2c(NC(=O)NC3CCCCC3)cccc2C1=O	-10%	?	-22%	-84%	-25%	?
COc1ccccc1C(=O)NCC(c1cccnc1)N1CCc2ccccc2C1 (stereo unspecified)	-3%	·	·	23µM*	·	21µM*
Cc1oc2c(c1C(=O)Nc1cccc3ccccc13)CCCC2	82%	3	10%	10µM*	2%	13µM*
O=C(/C=C/c1ccccc1)c1cccs1	·	·	·	6.7µM*	·	9.4µM*
Cc1ccc(NC(=O)CCC(=O)N2Cc3ccccc3Oc3ncccc32)cc1Cl	-27%	·	·	23µM*	·	?
Cc1nn(-c2ccc(F)cc2)c(C)c1CNC(=O)c1ccc(-n2cc(NC(=O)c3ccoc3)cn2)cc1	-1%	·	·	-15%[9.04 µM]	·	12µM*
CCN1CCN(c2ccc(S(=O)(=O)N3CCCCC3)cc2NC(=O)c2ccc(F)cc2)CC1	?	-9	-25%	?	-4%	21µM*
Brc1ccc(/C=N/Nc2ccccc2)cc1	45µM*	8	?	?	?	-26%
CCc1sc(C(=O)Nc2cccnc2)cc1Br	25µM*	-22	-7%	-28%	-16%	-7%
Cc1ccc(SCC2(O)CCN(C(=O)c3ccc(Cl)cc3)CC2)cc1	?	29	-16%	?	0%	?
O=c1c2ccccc2ncn1-c1ccc(Cl)cc1[N+](=O)[O-]	0%	-2	2%	?	6%	?
COC(=O)C[C@H]1c2cc(F)cc(F)c2S(=O)(=O)N1C1CCN(Cc2ccccc2)CC1	?	-1	-8%	9.2µM*	0%	6.5µM*
O=C(OCC(=O)c1c[nH]c2ccccc12)c1cc2ccccc2s1	-6%	·	·	·	·	·
O=C(NCc1nc2ccccc2[nH]1)C1=C[C@@H](c2ccc(Br)cc2)C[C@@H](OCc2ccc(CO)cc2)O1	-3%	0	?	9.2µM*	-30%	18µM*
SMILES	ALOX12 inh	IL1B secr inh	HT1080 IDH1KD tx	TDP1 cell CPT	HT1080-NT tox	TDP1 cell noCPT
Cc1ccc(NC(=O)CN(C)C(=O)CSc2ccccc2F)cc1	?	-1	-2%	1%	3%	-16%
O=C(CSc1ccc2nc(-c3ccccc3)cn2n1)Nc1ccccc1	-22%	·	·	?	·	26µM*
COc1cccc(/C=N/NC(=O)N/N=C/c2cccc(OC)c2O)c1O	0%	-97*	-19%	?	-21%	3.7µM*
COc1ccc(C2CC(c3ccccc3)=NN2c2ccc(/C=N/NC(=O)c3ccncc3)cc2)cc1 (stereo unspecified)	-1%	15	-21%	?	-14%	?
O=C(O)C(c1c[nH]c2ccc(Cl)cc12)N1CCN(c2nsc3ccccc23)CC1 (stereo unspecified)	7%	·	·	·	·	·
Cc1ccc(C)c(N2CCN(C(=O)c3ccc4nc(N5CCOCC5)sc4c3)CC2)c1	8%	23	-13%	?	1%	13µM*
NC(=O)[C@@H](Cc1ccccc1)NC(=O)C1=C[C@@H](NC(=O)c2ccc(F)c(Cl)c2)[C@@H](O)[C@H](O)C1	-25%	·	·	·	·	·
Cc1ccc(-c2cc(C(=O)Nc3ccc(S(=O)(=O)N4CCCCC4C)cc3)no2)cc1F (stereo unspecified)	0%	·	·	·	·	·
O=C(COc1ccccc1Cl)Nc1cccc(S(=O)(=O)N2CCCC2)c1	153%	-21	0%	16µM*	-1%[9.24 µM]	21µM*
CC(=O)N1N=C(c2cccc(O)c2)CC1c1cccs1 (stereo unspecified)	0%	-12	-9%	15µM*	-1%	?
COc1ccc(NC(=O)Cn2c(SCc3ccc(F)cc3)nc3cccnc32)cc1OC	-20%	·	·	3.7µM*	·	2.3µM*
Cc1cccc(C)c1NC(=O)N1CCN(c2nc3ccccc3s2)CC1	-39%	14	?	12µM*	6%	?
CCn1c(=O)c2cc(C(=O)N(C)CC(OC)OC)sc2c2ccccc21	0%	11	0%	?	-2%	?
CCCc1cc(-c2n[nH]c(C)c2-c2ccc(C(=O)OCC)o2)c(O)cc1O	?	6	?	?	?	?
Cc1nn(-c2ccccc2)c(Cl)c1/C=C1\SC(=S)N(C)C1=O	-22%	3	26%	?	22%	?
